Source: the supplement of paper PMC12632987

T1: USP38, Q8NB14
T1 chain: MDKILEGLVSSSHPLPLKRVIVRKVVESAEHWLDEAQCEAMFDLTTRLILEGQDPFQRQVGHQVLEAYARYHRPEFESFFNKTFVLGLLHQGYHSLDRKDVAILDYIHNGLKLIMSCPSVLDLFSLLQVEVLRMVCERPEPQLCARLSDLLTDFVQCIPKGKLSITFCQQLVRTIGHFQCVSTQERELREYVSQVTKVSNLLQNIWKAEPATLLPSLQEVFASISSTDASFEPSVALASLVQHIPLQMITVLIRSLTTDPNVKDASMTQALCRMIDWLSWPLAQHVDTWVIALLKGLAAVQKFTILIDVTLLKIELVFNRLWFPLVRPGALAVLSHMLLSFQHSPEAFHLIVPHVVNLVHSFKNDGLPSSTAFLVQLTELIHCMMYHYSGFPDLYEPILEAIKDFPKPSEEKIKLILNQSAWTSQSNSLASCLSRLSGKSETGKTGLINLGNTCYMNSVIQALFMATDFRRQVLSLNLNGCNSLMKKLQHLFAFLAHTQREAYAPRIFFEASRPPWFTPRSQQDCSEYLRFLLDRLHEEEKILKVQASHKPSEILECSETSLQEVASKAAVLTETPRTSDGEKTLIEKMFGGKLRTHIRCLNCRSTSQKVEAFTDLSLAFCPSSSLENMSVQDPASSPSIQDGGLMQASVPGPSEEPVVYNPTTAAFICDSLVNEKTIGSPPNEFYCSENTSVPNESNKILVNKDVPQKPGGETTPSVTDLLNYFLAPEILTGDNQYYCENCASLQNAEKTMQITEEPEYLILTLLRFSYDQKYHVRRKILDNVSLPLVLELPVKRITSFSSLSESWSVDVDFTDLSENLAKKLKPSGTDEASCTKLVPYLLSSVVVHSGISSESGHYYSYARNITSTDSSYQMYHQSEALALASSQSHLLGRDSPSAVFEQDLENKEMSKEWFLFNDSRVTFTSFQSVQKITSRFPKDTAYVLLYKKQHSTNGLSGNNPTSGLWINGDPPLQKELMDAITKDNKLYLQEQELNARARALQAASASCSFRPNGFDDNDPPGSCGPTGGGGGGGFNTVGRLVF

B1: usp_38_diff_out_18_14_304 (protein)
chain: SEELAAALKSNLESLTKEVKEDTERVIKLLKKRKDDPEEVKRIYERAERNLAGVEAYAKEVKAEAEKAGDAETVAAAEALLKEVKEAREKVKKAYEEVMA
B2: usp_38_diff_out_18_14_314 (protein)
chain: SEELEEAELSALKTLTADVEADTARKIELLEKAKDDPERVKRIYDRALRDLAGVRTYAEEVLKRAKERGNEELLAAAEALLATVDAAEARLTAKYEEVMK
B3: usp_38_diff_out_18_14_297 (protein)
chain: SEELSEAEISNLELLKKEVEEDTERTIELLEKVKDDPERVKRIVERALRNLAGVEAYAKDVKERAEKEGNEKTVAAANELLATIEEARKRIEEKYKKVME
B4: usp_38_diff_out_18_14_308 (protein)
chain: AEELAAAKKSNLESLKEEVKKYTERVIELLKKAKDDPERVKRIYERAQRDLEGVRTYAEEVLKEAEAAGDEETKAAAKELLKEIDEAKKKVEKAYKEVMA
B5: usp_38_diff_out_18_14_325 (protein)
chain: DAELIAATLANLKSLTEETKKDTERLEKVVEKLKDDPESARSLLETRRQAYEGVKEYAEETKKEAEANGDKELAAAAQELKDAAEKALEKIDKLLKELEA
B6: usp_38_diff_out_18_14_323 (protein)
chain: SEELREATKSNLKTLTAEIKEWTARRLKVIEKLKDDPESATSLLDTAKQALQGVIKYAEEVKREAEEEGDEELKKAATETKKAAEDALKQLEAKEAKLKA
B7: usp_38_diff_out_18_14_328 (protein)
chain: SAELREALLSNLETLTKEVKEVTERTLKIVDKLKGDPEAARSLLDTRIQALEGVIKYAEEVAKEAKAAGDKELEAAAEKLKKEAEKAKKELEEKKKALEA
B8: usp_38_diff_out_18_14_292 (protein)
chain: SEELSEAEKSVLETLKKDVREDTERTIRLLEKVKDDPERVKRVVERARRNLAGVRAYAEEVKERAEKRGDEETVKAAEELLKEVEKAEERIEKAEEEVLK
B9: usp_38_diff_out_18_14_295 (protein)
chain: SEELSKAEISVLETLTKEVEADTDRTIALLEKVADDPERVKRIVERANRNLAGVRAYAEEVKERAEERGDEETVKKAEELLKKIDEAEARIAAAEAAVRA
B10: usp_38_diff_out_18_14_299 (protein)
chain: SAELAEAKAANLKLLKTDVKEDTERVIKLLKKNKNDPERVKRIYDRAKRNLAGVRTYAEEVLEEAKAAGDAATAAAAQELLKTIDEEEKKIEEEYKKVMA
B11: usp_38_diff_out_18_14_317 (protein)
chain: SEELSKALLSNLKTLTKEVEEDTKRLEKIVEALKDDPEAARSLLETRRQAYEGVAKYAKEVLKEAKEAGDEELAKAAEELLKAAEKALEEVEKRLKELEE
B12: usp_38_diff_out_18_14_309 (protein)
chain: SAELAEAKKKNLEQLTTDVKEDTERVIRLLRKRRDDPEAVKRLYERAQRNLAGVRKYAEEVKKEAEKAGDKETVAAAEKLLKEVAEAEKRIEEEYARVMA
B13: usp_38_diff_out_18_14_307 (protein)
chain: GEELAAAQLSNLNSLKTDVEKDTERVIKLLKKAKDDPERVKRIYERAKRNLAGVRTYATEVKEEAEKAGNAELVAAANDLLATIDDAEKKIEEEYKKVMA
B14: usp_38_diff_out_18_14_312 (protein)
chain: SEEEAEALLSSVEILTADVERDTARKIRLLEAAKDDPELVERIYERALRDLAGVEAYAEEVLAQAKAEGNAELEAAAQALLATVAAARARLEAAYAAVRA
B15: usp_38_diff_out_18_14_296 (protein)
chain: SSELSEAERSVLELLKEEVKKDTERTIKLLEKVKDDPERVKRIVERAERNLAGVRAFAEEVKERAEKEGDEETVKAAEELLAEIDAARERIAAAREKVLA
B16: usp_38_diff_out_18_14_313 (protein)
chain: SEELREAEKSSLEILKKDVEEDTERKIKLLKKAKNDPERVKRIYERAMRDLEGVKKYAEEVLKRAEEEGDEETKKAAEELLKKVEEARERLEKAYKEVME
B17: usp_38_diff_out_18_14_316 (protein)
chain: SEEEEEALLSAVEILKADVERDTDRKIRLLEKAKDDPELVERIYERALRDLAGVEAYAKEVEKEAKKNGNEKLLKAAKELLKTVAAARERLEAAYKEVMA
B18: usp_38_diff_out_18_14_293 (protein)
chain: DAELSAAERSALATLRTDVAADTARTIALLKRVKDDPERVDRVVERARRNLAGVRAFAEEVLREAEERGDEETVAAARELLAAIDAAEAAVAAAAAAVRA
B19: usp_38_diff_out_18_14_324 (protein)
chain: SEELIKARISNLKSLTEEVKKVTARKLKVIDALKDDPESATALIDTQLQALEGVIKYAEEEKKEAEKLGNEELIKAAEELKKAAEEAKAELEKKRKELAA
B20: usp_38_diff_out_18_14_306 (protein)
chain: SEELAEAERSNLESLKKDVKEYTERVIKLLEKAKDDPERVKRIYERAKRNLAGVEEYAKEVLKRAKEAGDEETVKAAEELLKTIEEARKKVEEAYEKVMK
B21: usp_38_diff_out_18_14_294 (protein)
chain: SSELSEAEVSALELLKKEVREDTERTIRLLEKVKDDPERVKRIVERRQRNLAGVRAYAEEVRRRAEELGDEETVAAANELLAEIDKAEKEVEEAVKRVEA
B22: usp_38_diff_out_18_14_303 (protein)
chain: GEELAKAELENLKQLKADVKAYTERVIRLLEAARDDPERVKRIYERAQRDLAGVETYAKEVKKEAEKRGDKELVKAAEELLKEVAAARERVEAAYRAVMA
B23: usp_38_diff_out_18_14_302 (protein)
chain: AAELAAAKKSNLESLKKDVEEDTKRVIELLEKAKDDPERVKRIYENAKRNLAGVRKYAEEVKKEAEEAGDKETVAAAEELLKTIEEAEKKVEEAYKKVMA
B24: usp_38_diff_out_18_14_310 (protein)
chain: SEELAEAEKSNLEKLTKEVEEDTERVIRLLEKAKDDPERVKRIYERAKRNLAGVETYAKEILERAKKAGDEETKKAAEELLKKIAEARERIEKAYEEVMK
B25: usp_38_diff_out_18_14_315 (protein)
chain: SEELQEAELSSLKILKEDVVRDTERAIRLLEKSKDDPERVKRIYERRMRNLAGVREYAKEVLERAKKEGNEELLKAAEELLKTVDAAEERLEAKYKEVMA
B26: usp_38_diff_out_18_14_300 (protein)
chain: SAELAEALKSNLEILKEDVKRYTERVIRLLRKNKDDPERVKRIYERAKRDLEGVRKFAEEVLKLAKEEGDEETAKAAEELLKTIEEEEKRIEEEYKRVMA
B27: usp_38_diff_out_18_14_326 (protein)
chain: SEELTEATLSNLKSLTEETKKTTERLKKIVEKLKDDKESALSLLDTRTQAFKGVLKYAEETEKEAKKAGNEELLAAAKELKEAAKKALEEIEKLKKELEE
B28: usp_38_diff_out_18_14_318 (protein)
chain: SEELIKQTLSNVKKLTEEVKKDTKRTLKILEKLKDDKESALSLIDTRIQALNGVIKYAEELKKEAEKLGNKELAEAAKELIKAAKEAKKELEKRKKALKE
B29: usp_38_diff_out_18_14_327 (protein)
chain: SEELKEALLSNLKLLKEEVKKDTERTLKILEKLKGDPESARSLIDTRIQALEGVIKYAEEVAKMAKEEGDEELKKAAEELKKEAEEAKKKLEEKRKELEK
B30: usp_38_diff_out_18_14_301 (protein)
chain: SEELAEALRSNLELLKEDVKEDTERVIRLLKKNKNDPERVKDIYERAKRNLAGVREYAEEVLEEAEEAGDEETAEAARELLETIEEERKKIEEEYKKVMA
B31: usp_38_diff_out_18_14_319 (protein)
chain: MEELIEAEKANLKSLTAEVERDTARRLAVVDALRDDPDAAQSLLDTAAQALQGVIAYAEEVAKRAEELGNEELKKAAEELKAAARAALARLEARRAELAA
B32: usp_38_diff_out_18_14_311 (protein)
chain: AEELAQAELDNLKSLTTAVTADTARVIRLLEQSKDDPERVKRIYERAKRNLAGVETYAQEVKARAEAAGDADLVAAADALLATVAAARAAIEAAYKAVMA

Molecular target: T1, USP38, Q8NB14
Experiment: median log2 fold change of GCK-ALFA target abundance (FLAG IP / Myc IP barcode read proportion) (log2 ratio); each designed protein is fused to an ALFA-tag nanobody in HEK293 cells to bring the named protein to FLAG-tagged glucokinase (GCK); Myc marks an untargeted standard; higher = target protein stabilised (more abundant)
Conditions: target protein: 3xFLAG-MCP-GCK-ALFA reporter; HEK293 landing pad (RPLP)
Outline: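 HEK293 landing-pad cells received a recombined binder library fused to the ALFA nanobody and were induced with 2 μg mL^−1 doxycycline, then transfected with a plasmid encoding a FLAG-tagged target and a Myc-tagged standard. Lysates were collected after 48 h for anti-FLAG and anti-Myc immunoprecipitation, and the circular RNA barcodes were reverse transcribed, amplified and sequenced. Target abundance for each binder is the median log2 ratio of FLAG to Myc barcode read proportions. Barcodes had to reach a proportion of at least 10^−7 in both replicates, each binder needed at least 3 barcodes per replicate, a pseudocount of 10^−6 was applied, and the two replicates were pooled.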

**Q.** B1 was tested. Which “median log2 fold change” value did it give?
**A.** 0.296

**Q.** Which “median log2 fold change” value does the source give for B2 here?
**A.** 0.22

**Q.** B3 was tested. Which “median log2 fold change” value did it give?
**A.** 0.335

**Q.** Which “median log2 fold change” value does the source give for B4 here?
**A.** -0.392

**Q.** How did the “median log2 fold change” value turn out when B5 was run?
**A.** 0.134

**Q.** B6 was tested. Which “median log2 fold change” value did it give?
**A.** -0.403

**Q.** Which “median log2 fold change” value does the source give for B7 here?
**A.** -0.102

**Q.** B8 was tested. Which “median log2 fold change” value did it give?
**A.** 0.0826

**Q.** How did the “median log2 fold change” value turn out when B9 was run?
**A.** 0.017

**Q.** Which “median log2 fold change” value does the source give for B10 here?
**A.** -0.444

**Q.** For B11, which “median log2 fold change” value is on record?
**A.** -0.378

**Q.** B12 was tested. Which “median log2 fold change” value did it give?
**A.** -0.138

**Q.** For B13, which “median log2 fold change” value is on record?
**A.** -0.0463

**Q.** Which “median log2 fold change” value does the source give for B14 here?
**A.** 0.0395

**Q.** With B15 as the binder, how does the “median log2 fold change” value read?
**A.** -0.447

**Q.** Which “median log2 fold change” value does the source give for B16 here?
**A.** 0.328

**Q.** B17 was tested. Which “median log2 fold change” value did it give?
**A.** 0.00386

**Q.** Which “median log2 fold change” value does the source give for B18 here?
**A.** -0.59

**Q.** For B19, which “median log2 fold change” value is on record?
**A.** 0.13

**Q.** For B20, which “median log2 fold change” value is on record?
**A.** -0.549

**Q.** How did the “median log2 fold change” value turn out when B21 was run?
**A.** 0.136

**Q.** How did the “median log2 fold change” value turn out when B22 was run?
**A.** -0.327

**Q.** Which “median log2 fold change” value does the source give for B23 here?
**A.** 0.326

**Q.** For B24, which “median log2 fold change” value is on record?
**A.** 0.384

**Q.** How did the “median log2 fold change” value turn out when B25 was run?
**A.** 0.253

**Q.** Which “median log2 fold change” value does the source give for B26 here?
**A.** -0.852

**Q.** With B27 as the binder, how does the “median log2 fold change” value read?
**A.** -0.166

**Q.** B28 was tested. Which “median log2 fold change” value did it give?
**A.** -0.746

**Q.** With B29 as the binder, how does the “median log2 fold change” value read?
**A.** -0.444

**Q.** How did the “median log2 fold change” value turn out when B30 was run?
**A.** -0.149

**Q.** B31 was tested. Which “median log2 fold change” value did it give?
**A.** 0.235

**Q.** B32 was tested. Which “median log2 fold change” value did it give?
**A.** -0.0344
